From PubChem
Hits are enriched below; roughly 10% of the tested compounds scored in any of these assays.
BAZ2B block: inhibitors of human BAZ2B bromodomain; 4.4% of 360,000 active; Q9UIF8; AlphaScreen BAZ2B-H3K14Ac peptide displacement; AID 504333; Potency, µM (highest dose often 114 µM), without a hit: at the highest dose activity change, negative = inhibition, most hits filed as inhibitors; note: % is set by controls: 0 for no effect and ±100 for the full control effect; nearly all actives have a fitted effect of over 60% in size
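BAZ2B 50 nM plus b-H3(5-23)K14Ac 50 nM, PBS pH 7.4/0.01% Tween-20, 30 min RT; compound added (max 110 uM), 30 min RT; streptavidin donor/Ni-chelate acceptor beads 10 ug/mL final, 20 min dark; AlphaScreen read.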
GLS inhibitor: blocks human kidney-isoform glutaminase activity. O94925. GLS enzymatic activity, qHTS titration. Potency, µM (doses to about 45.5 µM), inactives show at the highest dose activity change, negative = inhibition, most hits filed as inhibitors. 0.21% of 410,000 active. AID 624170; note: % is set by controls: 0 for no effect and ±100 for the full control effect
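Human kidney-isoform GLS in 45 mM KH2PO4 pH 8.2, 0.02% Tween-20, with compound, started with 1mM L-Glutamine (added stock). Glutamate oxidase/HRP/Amplex red coupled fluorescence read at start and after 30 min at RT.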
JMJD2A Tudor: JMJD2A Tudor domain (human) inhibition; AlphaScreen JMJD2A-Tudor / H3K4me3 peptide binding; 4.4% of 390,000 active; Potency, µM (top dose mostly 114 µM), without a hit: top-dose activity change, negative = inhibition, actives largely listed as inhibitors; O75164; AID 504339; note: % is set by controls: 0 for no effect and ±100 for the full control effect; nearly all actives have a fitted effect of over 50% in size
L3MBTL1 block: blocks human L3MBTL1; 0.66% of 230,000 active; Potency, µM (top dose mostly 57.1 µM), inactives show top-dose activity, negative = inhibition, usual class: inhibitors; Q9Y468; AlphaScreen L3MBTL1–H3K9me1 peptide binding; note: % is set by controls: 0 for no effect and ±100 for the full control effect; nearly all actives have a fitted effect of over 60% in size
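Displacement of a biotinylated histone H3(1-15) peptide monomethylated at Lys9 (75 nM) from L3MBTL1 (50 nM) was measured by AlphaScreen after a 30 min room-temperature compound incubation; cefsulodin titration served as intraplate control.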
G9a inh: G9a (human) methyltransferase inhibition | Potency, µM (top dose mostly 102 µM), for the others: top-dose activity, negative = inhibition, hits mostly inhibitors | 8.8% of 350,000 active | G9a H3K9 monomethylation, AlphaScreen, 2 h | Q96KQ7; note: % is set by controls: 0 for no effect and ±100 for the full control effect; nearly all actives have a fitted effect of over 75% in size
Target sequence (Q96KQ7 913-1193 limits assumed): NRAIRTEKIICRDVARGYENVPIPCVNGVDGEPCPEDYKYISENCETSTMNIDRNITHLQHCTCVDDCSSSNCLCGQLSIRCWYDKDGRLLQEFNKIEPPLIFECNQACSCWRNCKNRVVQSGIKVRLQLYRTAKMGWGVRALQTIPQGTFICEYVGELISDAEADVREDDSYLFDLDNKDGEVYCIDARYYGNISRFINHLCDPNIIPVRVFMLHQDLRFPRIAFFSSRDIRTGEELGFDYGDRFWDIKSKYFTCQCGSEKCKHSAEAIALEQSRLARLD
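Readings reflect AlphaScreen signal from monomethyl-H3K9 antibody detection. HMT at 20 nM; substrate b-H3K9 500 nM; cofactor SAM 20 uM; 2 h RT reaction; compounds tested as titrations in qHTS with 15 min preincubation.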
HP1b chromo inh: inhibitors of HP1-beta chromodomain binding to methylated histone tails; AID 540317; P83916; 0.56% of 390,000 active; AlphaScreen HP1-beta / biotin-H3K9me3 peptide binding; Potency, µM (titrated, usually from 114 µM), without a hit: at the highest dose activity change, negative = inhibition, usual class: inhibitors; note: nearly all actives have a fitted effect of over 70% in size
Target sequence (P83916 whole entry, looked up): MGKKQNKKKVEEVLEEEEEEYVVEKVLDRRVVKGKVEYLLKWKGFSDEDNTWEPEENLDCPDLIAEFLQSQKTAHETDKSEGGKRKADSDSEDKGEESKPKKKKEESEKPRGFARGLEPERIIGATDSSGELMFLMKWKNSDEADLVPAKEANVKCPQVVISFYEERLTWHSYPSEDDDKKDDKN
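Compound inhibition of the preformed complex between 50 nM HP1-beta and 50 nM biotinylated H3K9me3 peptide was read by AlphaScreen. Buffer was PBS pH 7.4 with 0.01% Tween-20. Incubations ran 30 min at room temperature, with 10 ug/mL donor/acceptor beads.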
* = called active by the depositor; [ ] = another dose, or the depositor's remark. Calls come from the whole dose curve; as a rule, active = well fitted curve in the direction sought with a large enough effect; inconclusive = small, poorly fitted or top-dose-only effect, or another doubt; inactive = no such curve, though single readings can be large; an effect the other way counts as inactive or inconclusive. Potency is the fitted concentration of half-maximal effect.

`COCCn1nnnc1C(CC(C)C)N1CCN(C(=O)c2ccco2)CC1` (configuration not stated) gave BAZ2B block 79.4µM*, GLS inhibitor -8.1%, JMJD2A Tudor 15.1%[11.4 µM], L3MBTL1 block 4.3%, G9a inh 39.8µM* and HP1b chromo inh -13.3%.
CSc1nc(SCCO)c2sc3nc(-c4ccco4)c4c(c3c2n1)CC(C)(C)OC4 was read as BAZ2B block 31.6µM*, GLS inhibitor inconclusive, JMJD2A Tudor inconclusive, L3MBTL1 block -92.6%, G9a inh inconclusive and HP1b chromo inh 14.5%.
Screening COc1ccc(Cn2c(CO)cnc2SCc2ccc(C)cc2)cc1 returned BAZ2B block inconclusive, GLS inhibitor 0.4%, JMJD2A Tudor -31.6%, G9a inh -32.3%[59 µM] and HP1b chromo inh 7.6%[57 µM].
`Cc1ccc(NC(=S)N2CCn3cccc3C2c2cccnc2)cc1` (configuration not stated) gave BAZ2B block inconclusive, GLS inhibitor 16.1%, JMJD2A Tudor inconclusive, L3MBTL1 block -8.8%, G9a inh 44.7µM* and HP1b chromo inh -7.4%.
Screening O=[n+]1ccn([O-])c2ccccc21 returned GLS inhibitor 3.7% and G9a inh -6.4%[12.7 µM].
`CCn1c(SCC(=O)c2cc(C)n(CC3CCCO3)c2C)nc2ccccc21` (configuration not stated) gave BAZ2B block inconclusive, GLS inhibitor 22.0%, JMJD2A Tudor inconclusive, L3MBTL1 block -19.0%, G9a inh 17.8µM* and HP1b chromo inh -19.9%.
For CNc1ccccc(C(=O)/C=C/c2ccccc2OC)c1=O the results were BAZ2B block 50.1µM*, GLS inhibitor 11.0%, JMJD2A Tudor inconclusive, L3MBTL1 block -5.4%, G9a inh 4.47µM* and HP1b chromo inh -25.1%.
`O=C(CCNC(=O)c1ccccc1Cl)Nc1nc2ccc(F)cc2s1` gave BAZ2B block -15.6%, GLS inhibitor -23.5%, JMJD2A Tudor -2.0%, L3MBTL1 block 3.6%, G9a inh -0.7%[12.7 µM] and HP1b chromo inh 54.1%.
For CCN(CC)C(=O)C1CCCN(Cc2ccc3ccccc3c2)C1 (configuration not stated) the results were BAZ2B block inconclusive, GLS inhibitor 2.6%, JMJD2A Tudor 22.4µM*, L3MBTL1 block -4.0%, G9a inh inconclusive and HP1b chromo inh 3.1%.
`N#Cc1cc(NC(=O)c2ccc(F)cc2)c(=O)n2c1[nH]c1ccccc12` gave BAZ2B block -12.0%, L3MBTL1 block -6.2% and G9a inh 3.55µM*.
Screening CCOc1ccc(NC(=O)CN(C)C(=O)c2ccc(N3CCCC3)c([N+](=O)[O-])c2)cc1OCC returned BAZ2B block inconclusive, GLS inhibitor -8.9%, JMJD2A Tudor -34.2%, L3MBTL1 block -3.3%, G9a inh -2.1%[2.33 µM] and HP1b chromo inh -16.6%.
For CCOc1ccc2nc(NC(=O)CN3CCN(CC)CC3)sc2c1 the results were BAZ2B block -4.8%, GLS inhibitor 6.5%, JMJD2A Tudor -8.5%, L3MBTL1 block -1.7%, G9a inh 44.7µM* and HP1b chromo inh 16.4%.
Screening CC(=O)C1=C(C)NC(SCC(=O)c2ccccc2)=C(C#N)C1CC(C)C (configuration not stated) returned BAZ2B block inconclusive, GLS inhibitor -5.7%, JMJD2A Tudor 56.2µM*, G9a inh inconclusive and HP1b chromo inh 43.9%.
CSc1nc(N(CCO)CCO)c2sc3nc(-c4ccco4)c4c(c3c2n1)CCC4 was read as BAZ2B block inconclusive, GLS inhibitor 7.08µM*, JMJD2A Tudor -34.9%[11.4 µM], L3MBTL1 block 2.51µM*, G9a inh 12.6µM* and HP1b chromo inh 11.2µM*.
Screening Cc1ccn(-c2cc(O)c(-n3ccc(C)n3)cc2O)n1 returned BAZ2B block -2.4%, GLS inhibitor 18.2%, JMJD2A Tudor inconclusive, L3MBTL1 block -3.2%, G9a inh 3.55µM* and HP1b chromo inh inconclusive.
